# Inconclusive results are not listed. Where a call stands in place of a potency, no number is given. A number with no mark means an inactive call. The source made the active and inactive calls. The call rests on the fitted dose curve; in most records, active means well fitted inhibition curve with a large enough effect; inconclusive means small, poorly fitted or top-dose-only effect; inactive means flat fitted curve, though single readings scatter.
# Molecular target: Glutathione peroxidase 1 (Homo sapiens) (UniProt P07203)
# Sequence (P07203 whole entry, looked up): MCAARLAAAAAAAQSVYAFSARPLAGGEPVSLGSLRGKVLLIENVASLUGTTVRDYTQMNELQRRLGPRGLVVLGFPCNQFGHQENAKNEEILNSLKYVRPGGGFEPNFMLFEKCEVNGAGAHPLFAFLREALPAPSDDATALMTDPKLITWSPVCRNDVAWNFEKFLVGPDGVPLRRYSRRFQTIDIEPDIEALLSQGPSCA
# Experiment: Primary qHTS Assay for Inhibitors of Recombinant Selenoprotein Glutathione Peroxidase 1 (GPX1) (AID 1845191)
# Conditions: recombinant GPX1, GR-coupled NADPH fluorescence, 15 min; series mostly up to 48.8 µM
# Outline: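 GPX1 10 nM, GR 100 nM, GSH 1 mM, NADPH 0.5 mM, CHP 0.5 mM (final). 30-min cpd preincubation, RT. Ex340/Em450 read t=0, t=15 min.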
# Further: nearly all actives have a fitted effect of over 65% in size.
# Potency means the concentration at half of the fitted maximal effect.
Structure (SMILES),Potency,outcome,"activity, negative = inhibition"
O=C(CCCN1CCC(C(=O)c2ccc(F)cc2)CC1)c1ccc(F)cc1,inactive,,
CN1C(=O)C[C@@H](C(=O)N[C@@H](Cc2cnc[nH]2)C(=O)N2CCC[C@H]2C(N)=O)NC1=O,inactive,,
CC(=O)Nc1c(I)c(C(=O)N[C@H]2C(O)O[C@H](CO)[C@@H](O)[C@@H]2O)c(I)c(N(C)C(C)=O)c1I (stereo partly specified),inactive,,
CC(C)[C@H](N)C(=O)OCC(CO)OCn1cnc2c(=O)[nH]c(N)nc21 (stereo partly specified),inactive,,
Nc1ccc(N=Nc2ccccc2)c(N)n1,inactive,,
NC[C@@H]1O[C@H](O[C@H]2[C@@H](O)[C@H](O[C@@H]3[C@@H](O)[C@H](N)C[C@H](N)[C@H]3O[C@H]3O[C@H](CO)[C@@H](O)[C@H](O)[C@H]3N)O[C@@H]2CO)[C@H](N)[C@@H](O)[C@@H]1O,,inactive [at 0.4 µM],
COc1cc2c(cc1OC)[C@@H](Cc1cc(OC)c(OC)c(OC)c1)[N+](C)(CCCOC(=O)CC/C=C/CCC(=O)OCCC[N+]1(C)CCc3cc(OC)c(OC)cc3[C@H]1Cc1cc(OC)c(OC)c(OC)c1)CC2 (stereo partly specified),inactive,,
CC(=O)N=c1sc(S(N)(=O)=O)nn1C,inactive,,
O=S(=O)(O)CC(S)CS (stereo unspecified),10.1 µM (active),,
CCC[C@@H]1C[C@@H](C(=O)N[C@@H]([C@H]2O[C@H](SC)[C@H](O)[C@@H](O)[C@H]2O)[C@H](C)Cl)N(C)C1,inactive,,
Cc1nc(NS(=O)(=O)c2ccc(N)cc2)nc(C)c1Br,inactive,,
COC(=O)c1ccccc1O,inactive,,
C[C@@H]1C[C@H]2[C@@H]3C[C@H](F)C4=CC(=O)C=C[C@]4(C)[C@@]3(Cl)[C@@H](O)C[C@]2(C)[C@H]1C(=O)COC(=O)C(C)(C)C,inactive,,
NS(=O)(=O)c1cc2c(cc1Cl)NC(Cc1ccccc1)NS2(=O)=O (stereo unspecified),inactive,,
CCOC(=O)Oc1c(OC)cc(C(=O)O[C@@H]2C[C@@H]3CN4CCc5c([nH]c6cc(OC)ccc56)[C@H]4C[C@@H]3[C@H](C(=O)OC)[C@H]2OC)cc1OC,inactive,,
OCCN1CCN(CC/C=C2/c3ccccc3Sc3ccc(Cl)cc32)CC1,inactive,,
CN1C(=O)OC(C)(C)C1=O,inactive,,

Structure (SMILES),Potency,outcome,"activity, negative = inhibition"
Oc1cc(O)cc(O)c1,inactive,,
CCCC(CCC)C(=O)OC1C[C@H]2CC[C@@H](C1)[N+]2(C)C (stereo partly specified),inactive,,
c1ccc2ccccc2c1,inactive,,
CC(C)C[C@H](NC(=O)[C@@H](COC(C)(C)C)NC(=O)[C@H](Cc1ccc(O)cc1)NC(=O)[C@H](CO)NC(=O)[C@H](Cc1c[nH]c2ccccc12)NC(=O)[C@H](Cc1cnc[nH]1)NC(=O)[C@@H]1CCC(=O)N1)C(=O)N[C@@H](CCCN=C(N)N)C(=O)N1CCC[C@H]1C(=O)NNC(N)=O,inactive,,
CCC(C(=O)NC(N)=O)c1ccccc1 (stereo unspecified),inactive,,
CC1(C)[C@@H]2CC[C@@]1(C)[C@H](OC(=O)CSC#N)C2,inactive,,
CC(CN(C)C)CN1c2ccccc2Sc2ccc(C(F)(F)F)cc21 (stereo unspecified),inactive,,
CC(CCc1ccc(O)cc1)NCC(O)c1ccc(O)cc1 (stereo unspecified),inactive,,
C[C@@H](O)[C@H]1C(=O)N2C(C(=O)[O-])=C(SC3Cn4cnc[n+]4C3)[C@H](C)[C@H]12 (stereo partly specified),,,-13.7% [at 9.52 µM]
Cc1c(O)c(=O)ccn1C,inactive,,
CCCCCCCCCCCCCCCC(=O)OC[C@@H](O)[C@H]1OC[C@H](O)[C@H]1O,inactive,,
CNC(=O)[C@H](Cc1c[nH]c2ccccc12)NC(=O)[C@@H](CC(=O)NO)CC(C)C,inactive,,
NC(=O)[C@@H]1C[C@]2(NC(=O)NC2=O)c2cc(F)ccc2O1,inactive,,
O=C(O[C@H]1CN2CCC1CC2)N1CCc2ccccc2[C@@H]1c1ccccc1,inactive,,
COc1ccc(/C=C/C(=O)OCCC(C)C)cc1,inactive,,
CCCc1ccc(C(=O)O)cc1,inactive,,

# Molecular target: Phospholipid hydroperoxide glutathione peroxidase GPX4 (Homo sapiens) (UniProt P36969)
# Sequence (P36969 whole entry, looked up): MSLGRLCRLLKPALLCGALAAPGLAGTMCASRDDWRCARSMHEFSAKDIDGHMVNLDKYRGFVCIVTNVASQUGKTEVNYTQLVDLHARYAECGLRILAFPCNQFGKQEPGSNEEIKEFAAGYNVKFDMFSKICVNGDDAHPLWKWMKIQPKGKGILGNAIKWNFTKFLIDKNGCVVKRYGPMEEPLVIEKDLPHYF
# Experiment: Primary qHTS Assay for Inhibitors of Recombinant Selenoprotein Glutathione Peroxidase 4 (GPX4) (AID 1845192)
# Conditions: recombinant GPX4, GR-coupled NADPH fluorescence, 15 min; series mostly up to 50 µM
# Outline: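 qHTS, GR-coupled: GPX4 200 nM + cpd 30 min RT → GSH 1 mM, NADPH 0.5 mM, GR 100 nM → CHP 0.5 mM start; fluor 340/450 at t0 and t15 min; no-enzyme wells as control.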
Structure (SMILES),Potency,outcome,"activity change, negative = inhibition"
O=C(CCCN1CCC(C(=O)c2ccc(F)cc2)CC1)c1ccc(F)cc1,inactive,,
CN1C(=O)C[C@@H](C(=O)N[C@@H](Cc2cnc[nH]2)C(=O)N2CCC[C@H]2C(N)=O)NC1=O,inactive,,
CC(=O)Nc1c(I)c(C(=O)N[C@H]2C(O)O[C@H](CO)[C@@H](O)[C@@H]2O)c(I)c(N(C)C(C)=O)c1I (stereo partly specified),inactive,,
CC(C)[C@H](N)C(=O)OCC(CO)OCn1cnc2c(=O)[nH]c(N)nc21 (stereo partly specified),inactive,,
Nc1ccc(N=Nc2ccccc2)c(N)n1,inactive,,
NC[C@@H]1O[C@H](O[C@H]2[C@@H](O)[C@H](O[C@@H]3[C@@H](O)[C@H](N)C[C@H](N)[C@H]3O[C@H]3O[C@H](CO)[C@@H](O)[C@H](O)[C@H]3N)O[C@@H]2CO)[C@H](N)[C@@H](O)[C@@H]1O,,inactive [at 0.409 µM],
COc1cc2c(cc1OC)[C@@H](Cc1cc(OC)c(OC)c(OC)c1)[N+](C)(CCCOC(=O)CC/C=C/CCC(=O)OCCC[N+]1(C)CCc3cc(OC)c(OC)cc3[C@H]1Cc1cc(OC)c(OC)c(OC)c1)CC2 (stereo partly specified),inactive,,
CC(=O)N=c1sc(S(N)(=O)=O)nn1C,inactive,,
O=S(=O)(O)CC(S)CS (stereo unspecified),7.08 µM (active),,
CCC[C@@H]1C[C@@H](C(=O)N[C@@H]([C@H]2O[C@H](SC)[C@H](O)[C@@H](O)[C@H]2O)[C@H](C)Cl)N(C)C1,inactive,,
Cc1nc(NS(=O)(=O)c2ccc(N)cc2)nc(C)c1Br,inactive,,
COC(=O)c1ccccc1O,inactive,,
C[C@@H]1C[C@H]2[C@@H]3C[C@H](F)C4=CC(=O)C=C[C@]4(C)[C@@]3(Cl)[C@@H](O)C[C@]2(C)[C@H]1C(=O)COC(=O)C(C)(C)C,inactive,,
NS(=O)(=O)c1cc2c(cc1Cl)NC(Cc1ccccc1)NS2(=O)=O (stereo unspecified),inactive,,
CCOC(=O)Oc1c(OC)cc(C(=O)O[C@@H]2C[C@@H]3CN4CCc5c([nH]c6cc(OC)ccc56)[C@H]4C[C@@H]3[C@H](C(=O)OC)[C@H]2OC)cc1OC,15.8 µM (active),,
OCCN1CCN(CC/C=C2/c3ccccc3Sc3ccc(Cl)cc32)CC1,inactive,,
CN1C(=O)OC(C)(C)C1=O,inactive,,

Structure (SMILES),Potency,outcome,"activity change, negative = inhibition"
Oc1cc(O)cc(O)c1,inactive,,
CCCC(CCC)C(=O)OC1C[C@H]2CC[C@@H](C1)[N+]2(C)C (stereo partly specified),inactive,,
c1ccc2ccccc2c1,inactive,,
CC(C)C[C@H](NC(=O)[C@@H](COC(C)(C)C)NC(=O)[C@H](Cc1ccc(O)cc1)NC(=O)[C@H](CO)NC(=O)[C@H](Cc1c[nH]c2ccccc12)NC(=O)[C@H](Cc1cnc[nH]1)NC(=O)[C@@H]1CCC(=O)N1)C(=O)N[C@@H](CCCN=C(N)N)C(=O)N1CCC[C@H]1C(=O)NNC(N)=O,inactive,,
CCC(C(=O)NC(N)=O)c1ccccc1 (stereo unspecified),inactive,,
CC1(C)[C@@H]2CC[C@@]1(C)[C@H](OC(=O)CSC#N)C2,inactive,,
CC(CN(C)C)CN1c2ccccc2Sc2ccc(C(F)(F)F)cc21 (stereo unspecified),inactive,,
CC(CCc1ccc(O)cc1)NCC(O)c1ccc(O)cc1 (stereo unspecified),inactive,,
C[C@@H](O)[C@H]1C(=O)N2C(C(=O)[O-])=C(SC3Cn4cnc[n+]4C3)[C@H](C)[C@H]12 (stereo partly specified),,,-27.3% [at 9.73 µM]
Cc1c(O)c(=O)ccn1C,inactive,,
CCCCCCCCCCCCCCCC(=O)OC[C@@H](O)[C@H]1OC[C@H](O)[C@H]1O,inactive,,
CNC(=O)[C@H](Cc1c[nH]c2ccccc12)NC(=O)[C@@H](CC(=O)NO)CC(C)C,inactive,,
NC(=O)[C@@H]1C[C@]2(NC(=O)NC2=O)c2cc(F)ccc2O1,inactive,,
O=C(O[C@H]1CN2CCC1CC2)N1CCc2ccccc2[C@@H]1c1ccccc1,inactive,,
COc1ccc(/C=C/C(=O)OCCC(C)C)cc1,inactive,,
CCCc1ccc(C(=O)O)cc1,inactive,,
